The full list was thinned out, with hits kept by preference.
BL2 CD40 inh = CD40 pathway inhibition in BL2 cells; inhibition, % at 10 µM; actives 0.94% (n = 83,000); AID 1053188; BL2 NF-kB luciferase reporter, CD40L-induced, 4 h;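 active = mean inhibition of at least 50% with a set share of replicates also reaching that level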;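 note: 0% = neutral control wells and 100% = IKK inhibitor VII at 50 µM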
* = called active by the depositor; + = active, no number; [ ] = remark or other dose.

SMILES	BL2 CD40 inh
COc1c(C(=O)Nc2ccc(Cc3ccncc3)cc2)ccc2ccccc12	-25
CC[N+]1(C)CCC(O)(c2ccc(OC)cc2)C(C(=O)c2ccc(OC)cc2)C1 (stereo unspecified)	97*
COCC(=O)N1[C@H](C#N)[C@@H](c2ccccc2-c2cccc(C)c2)[C@@H]1CO	-5[25 µM]
CO[C@@H]1CN(C)C(=O)c2ccc(NC(=O)C3CCCC3)cc2OC[C@@H](C)N(Cc2nccs2)C[C@H]1C	-6
c1ccc(-c2noc(C3CCC3)n2)nc1	2
COc1ccc(S(=O)(=O)N(C)C[C@@H]2OCCCC[C@H](C)Oc3ccc(NC(=O)Nc4ccc(C(F)(F)F)cc4)cc3C(=O)N([C@@H](C)CO)C[C@@H]2C)cc1	-6
N#C[C@@H]1N[C@H](CO)[C@H]1c1ccc(C#CC2CCCC2)cc1	13
CCC(=O)N1CC[C@@H]2[C@H]1c1cc(C#Cc3ccccc3F)ccc1N[C@@H]2CO	-5[25 µM]
O=C(c1ccccc1)c1cc(-c2ccccc2)on1	73*
N#Cc1cccc(-c2ccc(C3[C@H]4CNC[C@@H]3N4Cc3cccc(F)c3)cc2)c1 (stereo partly specified)	0[25 µM]
CNc1ccc(C(=O)OCC(=O)NC(=O)NC2CCCCC2)cc1[N+](=O)[O-]	3
O=C(Nc1ccccc1Cl)N1[C@@H]2CNC[C@H]1C2c1ccc(-c2ccccc2)cc1 (stereo partly specified)	4
Cc1ccc(-n2ccnc(SCC(=O)NC3CCCC3)c2=O)cc1Cl	3
COC(=O)/C=C/S(=O)(=O)c1ccc(NC(C)=O)cc1	106*
Cc1ccnc(Sc2ccc([N+](=O)[O-])cn2)n1	-15
CCC(=O)N1CCCCN2[C@H](C1)[C@H](c1ccc(/C=C/c3ccccc3)cc1)[C@@H]2CO	19[25 µM]
O=C(Cn1ncc(Cl)c(Cl)c1=O)c1ccc2c(c1)OCCO2	98*
COc1ccc(NC(=O)N(C)C[C@H]2OCc3cnnn3CCCC(=O)N([C@@H](C)CO)C[C@@H]2C)c(OC)c1	1[25 µM]
CCCNC(=O)N1[C@H](CO)[C@H](c2ccc(-c3cccnc3)cc2)[C@@H]1C#N	32[25 µM]
O=C(NCc1ccc2c(c1)OCO2)c1cccc(N2CCCC2=O)c1	0
CS(=O)(=O)Nc1ccc2c(c1)[C@@H]1C[C@@H](CC(=O)NC3CCCC3)O[C@@H](CO)[C@@H]1O2	1[25 µM]
Cc1cc(SCC(=O)NC2(C#N)CCCCC2)nc2c(C)cccc12	-2
O=C(Nc1ncccc1O)c1ccc(OCC2CCCO2)cc1 (stereo unspecified)	39
COc1cccc(S(=O)(=O)N2[C@@H]3CNC[C@H]2C3c2ccc(/C=C/c3ccccc3)cc2)c1 (stereo partly specified)	-4[25 µM]
C[C@@H]1CN(C)C(=O)c2ccccc2O[C@@H]1CN(C)S(C)(=O)=O	-1
SMILES	BL2 CD40 inh
c1ccc(N=Nc2ccc(C3=NCCO3)cc2)cc1	14
C[C@H]1CN([C@@H](C)CO)C(=O)c2ccccc2-c2ccccc2CO[C@H]1CN(C)Cc1ccc(Oc2ccccc2)cc1	59*[25 µM]
CC=Cc1ccc2n(c1=O)C[C@H]1[C@H](CO)[C@@H](C(=O)N[C@@H](C)c3ccccc3)[C@@H]2N1Cc1cncnc1 (mixture of isomers)	-11[25 µM]
C[C@@H]1CN([C@@H](C)CO)C(=O)c2c(c3ccccc3n2C)-c2ccccc2CO[C@H]1CN(C)C(=O)Nc1ccccc1C(F)(F)F	64*[25 µM]
Cc1ccc(S(=O)(=O)N2CC=C(N)N2)cc1	-2
Cc1noc(C)c1S(=O)(=O)Nc1ccc2c(c1)C(=O)N([C@H](C)CO)C[C@H](C)[C@H](CN(C)C(=O)Nc1cccc3ccccc13)OCCCC[C@H](C)O2	4[25 µM]
Cc1ccc(S(=O)(=O)N2C[C@H](O)COC[C@@H]3O[C@@H](CC(=O)NCc4ccc5c(c4)OCO5)CC[C@H]32)cc1	15[25 µM]
O=C(Cc1ccccn1)N[C@@H]1C=C[C@H](CC(=O)N2CCCCC2)O[C@@H]1CO	4
COc1ccccc1NC(=O)N(C)C[C@@H]1OCc2ccccc2-c2c(n(C)c3ccccc23)C(=O)N([C@H](C)CO)C[C@@H]1C	9
CO[C@@H]1CN(C)C(=O)c2cc(NS(=O)(=O)c3cccc(Cl)c3)ccc2OC[C@@H](C)NC[C@H]1C	-6[25 µM]
CC(=O)[C@@]1(O)CCC2C3CC[C@H]4C[C@@H](O)CC[C@]4(C)C3CC[C@@]21C (stereo partly specified)	-4
CN(C)C(=O)c1cc2c(c(-c3cccc(/C=C/c4ccccc4)c3)n1)[C@H](CCO)N([S@@](=O)C(C)(C)C)C2	-8[25 µM]
CN1C(=O)c2cc(NC(=O)c3cccc(F)c3)ccc2OC[C@H]2O[C@H](CC(=O)NCc3ccccc3Cl)CC[C@H]21	20[25 µM]
Nc1cccc2nc3ccccc3cc12	+
O=C1C=CC(=O)N1c1cccc2cccnc12	50*
CC(C)[C@@H](C)NC(=O)N(C)C[C@@H]1OCc2ccccc2-c2c(n(C)c3ccccc23)C(=O)N([C@H](C)CO)C[C@@H]1C	-11
CCc1nnc(NC(=O)c2cc3c(s2)CCCCC3)s1	-59
CC1(C)CC[C@]2(C(=O)n3ccnc3)CC[C@]3(C)[C@H](C(=O)C=C4[C@@]5(C)C=C(C#N)C(=O)C(C)(C)[C@@H]5CC[C@]43C)[C@@H]2C1	92*
CC(=O)N(C)C[C@@H]1Oc2ncccc2C(=O)N(C)C[C@H]1C	1
C[C@H](CO)N1C[C@H](C)[C@@H](CN(C)S(=O)(=O)c2ccccc2F)OCc2ccccc2-c2ccccc2C1=O	15
N#Cc1cccc(-c2ccc3c(c2)[C@H]2[C@H](CCN2C(=O)CN2CCOCC2)[C@@H](CO)N3)c1	-7[25 µM]
Cn1cc(C(=O)c2ccccc2)cc1-c1nc2ccccc2n1C	-2
C[C@@H]1CN([C@@H](C)CO)C(=O)c2cc(NC(=O)Nc3ccc(F)cc3)ccc2O[C@@H]1CN(C)S(=O)(=O)c1ccc(Cl)cc1	14
CN1C(=O)c2cc(NC(=O)C3CCOCC3)ccc2OC[C@H]2O[C@@H](CC(=O)NCC3CC3)CC[C@@H]21	-3
O=C(c1ccc(Nc2nccc(-c3cc4ccccc4s3)n2)cc1)N1CCC(N2CCCC2)CC1	68*[25 µM]
SMILES	BL2 CD40 inh
Cc1ccccc1C(=O)Nc1c(C(=O)N(CCN(C)C)Cc2ccco2)oc2ccccc12	18
CC(C)[C@@H](C)NC(=O)N(C)C[C@H]1OCc2ccccc2-c2ccccc2C(=O)N([C@H](C)CO)C[C@H]1C	-8
C[C@@H]1CN(C)C(=O)c2cccnc2O[C@H]1CN(C)S(C)(=O)=O	35*
O=C(/C=C/c1ccccc1)CCN1CCOCC1	-7
CCCN1[C@@H]2Cn3c(cccc3=O)[C@H]1[C@@H](C(=O)N[C@H](C)c1ccccc1)[C@@H]2CO	-3[25 µM]
CO[C@@H](C(=O)N(C)C[C@@H]1OCc2ccccc2-c2c(n(C)c3ccccc23)C(=O)N([C@H](C)CO)C[C@@H]1C)c1ccccc1	-21[25 µM]
Cc1ccc(S(=O)(=O)CCC(=O)NCCC2=CCCCC2)cc1	48*
Nc1ccc(C(=O)NNC(=O)C2COc3ccccc3O2)cc1[N+](=O)[O-] (stereo unspecified)	2
N#C[C@@H]1[C@@H](c2ccccc2-c2ccccc2)[C@H](CO)N1C(=O)Cc1ccccc1	7[25 µM]
Cc1noc(C)c1S(=O)(=O)Nc1ccc2c(c1)C(=O)N([C@H](C)CO)C[C@H](C)[C@H](CN(C)C(=O)Nc1cccc3ccccc13)OCCCC[C@@H](C)O2	-10[25 µM]
c1ccc(-c2noc(-c3ccncc3)n2)nc1	-47
